# Assay results: the supplement of paper PMC10849652
# Targets with a hit are over-represented here; the source holds about 7,900 in all. About 0.6% of all pairs of compound and target were hits. Values without a mark were called inactive.
# What was measured:
# Test in all cases: log2 fold change, soluble protein after heating vs DMSO (PISA); higher = thermal stabilisation; K562 cells, 10 uM, 30 min; active = over 0.2 and 3.5 SD of the protein, either way, in both replicates (recomputed)
# [1] = compound: CC[C@@H]1C(=O)N(C)c2cnc(Nc3ccc(C(=O)NC4CCN(C)CC4)cc3OC)nc2N1C1CCCC1
# Summary of the method: (§1)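 K562 cells at 2×10^6 cells/mL were treated with 10 μM compound for 30 min. Aliquots were heated for 3 min across 48°C-58°C, pooled, and extracted in PBS with 0.5% NP-40 at 4°C; soluble protein was the supernatant after 21,000xg for 90 min. Soluble protein was quantified by TMTpro 16plex LC-MS/MS with channel sums equalised, and reported as log2 fold change in thermal stability against DMSO controls, with values from duplicates.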
# [2] = compound: CC[C@H](C)N1C=C(C2=C(C=C(C=C21)C3=CN=C(C=C3)N4CCNCC4)C(=O)NCC5=C(C=C(NC5=O)C)C)C
# Summary of the method: as §1
# epoxomicin = compound: CC[C@H](C)[C@@H](C(=O)N[C@@H]([C@@H](C)O)C(=O)N[C@@H](CC(C)C)C(=O)[C@]1(CO1)C)NC(=O)[C@H]([C@@H](C)CC)N(C)C(=O)C [epoxomicin]
# Summary of the method: as §1
# [3] = compound: CCn1c(C(=O)N(C2CC2)C2CC2)cc2c3c(ncn3C)c(Nc3cc(C)n(C)n3)nc21
# Summary of the method: as §1
# [4] = compound: CCn1cc(-c2ccnc3[nH]c(-c4cccc(CN(C)C)c4)cc23)c(-c2ccc(NC(=O)N(C)C)cc2)n1
# Summary of the method: as §1
# [5] = compound: CN(C)CC(=O)Nc1ccc2[nH]c(=O)c3ccccc3c2c1
# Summary of the method: as §1
# rosiglitazone = compound: CN(CCOC1=CC=C(C=C1)C[C@H]2C(=O)NC(=O)S2)C3=CC=CC=N3 (racemic) [rosiglitazone]
# Summary of the method: as §1
# [6] = compound: CN1C2=C(C3=C1C(=O)N(N=C3)CC4=CC(=CC=C4)N)SC(=C2)S(=O)C
# Summary of the method: as §1
# [7] = compound: CN1CCC(CNc2ccc3ncc(-c4cccc(OC(F)(F)F)c4)n3n2)CC1
# Summary of the method: as §1
# saracatinib = compound: CN1CCN(CCOc2cc(OC3CCOCC3)c3c(Nc4c(Cl)ccc5c4OCO5)ncnc3c2)CC1 [saracatinib]
# Summary of the method: as §1
# sotrastaurin = compound: CN1CCN(c2nc(C3=C(c4c[nH]c5ccccc45)C(=O)NC3=O)c3ccccc3n2)CC1 [sotrastaurin]
# Summary of the method: as §1
# alvocidib = compound: CN1CC[C@H](c2c(O)cc(O)c3c(=O)cc(-c4ccccc4Cl)oc23)[C@H](O)C1 [alvocidib]
# Summary of the method: as §1
# Tubastatin A = compound: CN1CCc2c(c3ccccc3n2Cc2ccc(C(=O)NO)cc2)C1 [Tubastatin A]
# Summary of the method: as §1
# [8] = compound: CNC(=O)C1=CC=CC=C1NC2=NC(=NC=C2Cl)NC3=C(C=C(C=C3)N4CCOCC4)OC
# Summary of the method: as §1
# defactinib = compound: CNC(=O)c1ccc(Nc2ncc(C(F)(F)F)c(NCc3nccnc3N(C)S(C)(=O)=O)n2)cc1 [defactinib]
# Summary of the method: as §1
# rucaparib = compound: CNCc1ccc(-c2[nH]c3cc(F)cc4c3c2CCNC4=O)cc1 [rucaparib]
# Summary of the method: as §1
# [9] = compound: CNc1nc(-c2ccc3c(N)n[nH]c3c2)cc(N2C[C@@H](C(=O)NC3CCCCC3)CC[C@H]2C)n1
# Summary of the method: as §1
# encorafenib = compound: COC(=O)N[C@@H](C)CNc1nccc(-c2cn(C(C)C)nc2-c2cc(Cl)cc(NS(C)(=O)=O)c2F)n1 [encorafenib]
# Summary of the method: as §1
# [10] = compound: COC(=O)[C@H](CCSC)NC(=O)C1=C(C=C(C=C1)NC[C@H](CS)N)C2=CC=CC=C2
# Summary of the method: as §1
# volasertib = compound: CC[C@@H]1C(=O)N(C)c2cnc(Nc3ccc(C(=O)N[C@H]4CC[C@H](N5CCN(CC6CC6)CC5)CC4)cc3OC)nc2N1C(C)C [volasertib]
# Summary of the method: as §1
# Sequence of UniProt Q8IVF4 (Q8IVF4 whole entry, looked up): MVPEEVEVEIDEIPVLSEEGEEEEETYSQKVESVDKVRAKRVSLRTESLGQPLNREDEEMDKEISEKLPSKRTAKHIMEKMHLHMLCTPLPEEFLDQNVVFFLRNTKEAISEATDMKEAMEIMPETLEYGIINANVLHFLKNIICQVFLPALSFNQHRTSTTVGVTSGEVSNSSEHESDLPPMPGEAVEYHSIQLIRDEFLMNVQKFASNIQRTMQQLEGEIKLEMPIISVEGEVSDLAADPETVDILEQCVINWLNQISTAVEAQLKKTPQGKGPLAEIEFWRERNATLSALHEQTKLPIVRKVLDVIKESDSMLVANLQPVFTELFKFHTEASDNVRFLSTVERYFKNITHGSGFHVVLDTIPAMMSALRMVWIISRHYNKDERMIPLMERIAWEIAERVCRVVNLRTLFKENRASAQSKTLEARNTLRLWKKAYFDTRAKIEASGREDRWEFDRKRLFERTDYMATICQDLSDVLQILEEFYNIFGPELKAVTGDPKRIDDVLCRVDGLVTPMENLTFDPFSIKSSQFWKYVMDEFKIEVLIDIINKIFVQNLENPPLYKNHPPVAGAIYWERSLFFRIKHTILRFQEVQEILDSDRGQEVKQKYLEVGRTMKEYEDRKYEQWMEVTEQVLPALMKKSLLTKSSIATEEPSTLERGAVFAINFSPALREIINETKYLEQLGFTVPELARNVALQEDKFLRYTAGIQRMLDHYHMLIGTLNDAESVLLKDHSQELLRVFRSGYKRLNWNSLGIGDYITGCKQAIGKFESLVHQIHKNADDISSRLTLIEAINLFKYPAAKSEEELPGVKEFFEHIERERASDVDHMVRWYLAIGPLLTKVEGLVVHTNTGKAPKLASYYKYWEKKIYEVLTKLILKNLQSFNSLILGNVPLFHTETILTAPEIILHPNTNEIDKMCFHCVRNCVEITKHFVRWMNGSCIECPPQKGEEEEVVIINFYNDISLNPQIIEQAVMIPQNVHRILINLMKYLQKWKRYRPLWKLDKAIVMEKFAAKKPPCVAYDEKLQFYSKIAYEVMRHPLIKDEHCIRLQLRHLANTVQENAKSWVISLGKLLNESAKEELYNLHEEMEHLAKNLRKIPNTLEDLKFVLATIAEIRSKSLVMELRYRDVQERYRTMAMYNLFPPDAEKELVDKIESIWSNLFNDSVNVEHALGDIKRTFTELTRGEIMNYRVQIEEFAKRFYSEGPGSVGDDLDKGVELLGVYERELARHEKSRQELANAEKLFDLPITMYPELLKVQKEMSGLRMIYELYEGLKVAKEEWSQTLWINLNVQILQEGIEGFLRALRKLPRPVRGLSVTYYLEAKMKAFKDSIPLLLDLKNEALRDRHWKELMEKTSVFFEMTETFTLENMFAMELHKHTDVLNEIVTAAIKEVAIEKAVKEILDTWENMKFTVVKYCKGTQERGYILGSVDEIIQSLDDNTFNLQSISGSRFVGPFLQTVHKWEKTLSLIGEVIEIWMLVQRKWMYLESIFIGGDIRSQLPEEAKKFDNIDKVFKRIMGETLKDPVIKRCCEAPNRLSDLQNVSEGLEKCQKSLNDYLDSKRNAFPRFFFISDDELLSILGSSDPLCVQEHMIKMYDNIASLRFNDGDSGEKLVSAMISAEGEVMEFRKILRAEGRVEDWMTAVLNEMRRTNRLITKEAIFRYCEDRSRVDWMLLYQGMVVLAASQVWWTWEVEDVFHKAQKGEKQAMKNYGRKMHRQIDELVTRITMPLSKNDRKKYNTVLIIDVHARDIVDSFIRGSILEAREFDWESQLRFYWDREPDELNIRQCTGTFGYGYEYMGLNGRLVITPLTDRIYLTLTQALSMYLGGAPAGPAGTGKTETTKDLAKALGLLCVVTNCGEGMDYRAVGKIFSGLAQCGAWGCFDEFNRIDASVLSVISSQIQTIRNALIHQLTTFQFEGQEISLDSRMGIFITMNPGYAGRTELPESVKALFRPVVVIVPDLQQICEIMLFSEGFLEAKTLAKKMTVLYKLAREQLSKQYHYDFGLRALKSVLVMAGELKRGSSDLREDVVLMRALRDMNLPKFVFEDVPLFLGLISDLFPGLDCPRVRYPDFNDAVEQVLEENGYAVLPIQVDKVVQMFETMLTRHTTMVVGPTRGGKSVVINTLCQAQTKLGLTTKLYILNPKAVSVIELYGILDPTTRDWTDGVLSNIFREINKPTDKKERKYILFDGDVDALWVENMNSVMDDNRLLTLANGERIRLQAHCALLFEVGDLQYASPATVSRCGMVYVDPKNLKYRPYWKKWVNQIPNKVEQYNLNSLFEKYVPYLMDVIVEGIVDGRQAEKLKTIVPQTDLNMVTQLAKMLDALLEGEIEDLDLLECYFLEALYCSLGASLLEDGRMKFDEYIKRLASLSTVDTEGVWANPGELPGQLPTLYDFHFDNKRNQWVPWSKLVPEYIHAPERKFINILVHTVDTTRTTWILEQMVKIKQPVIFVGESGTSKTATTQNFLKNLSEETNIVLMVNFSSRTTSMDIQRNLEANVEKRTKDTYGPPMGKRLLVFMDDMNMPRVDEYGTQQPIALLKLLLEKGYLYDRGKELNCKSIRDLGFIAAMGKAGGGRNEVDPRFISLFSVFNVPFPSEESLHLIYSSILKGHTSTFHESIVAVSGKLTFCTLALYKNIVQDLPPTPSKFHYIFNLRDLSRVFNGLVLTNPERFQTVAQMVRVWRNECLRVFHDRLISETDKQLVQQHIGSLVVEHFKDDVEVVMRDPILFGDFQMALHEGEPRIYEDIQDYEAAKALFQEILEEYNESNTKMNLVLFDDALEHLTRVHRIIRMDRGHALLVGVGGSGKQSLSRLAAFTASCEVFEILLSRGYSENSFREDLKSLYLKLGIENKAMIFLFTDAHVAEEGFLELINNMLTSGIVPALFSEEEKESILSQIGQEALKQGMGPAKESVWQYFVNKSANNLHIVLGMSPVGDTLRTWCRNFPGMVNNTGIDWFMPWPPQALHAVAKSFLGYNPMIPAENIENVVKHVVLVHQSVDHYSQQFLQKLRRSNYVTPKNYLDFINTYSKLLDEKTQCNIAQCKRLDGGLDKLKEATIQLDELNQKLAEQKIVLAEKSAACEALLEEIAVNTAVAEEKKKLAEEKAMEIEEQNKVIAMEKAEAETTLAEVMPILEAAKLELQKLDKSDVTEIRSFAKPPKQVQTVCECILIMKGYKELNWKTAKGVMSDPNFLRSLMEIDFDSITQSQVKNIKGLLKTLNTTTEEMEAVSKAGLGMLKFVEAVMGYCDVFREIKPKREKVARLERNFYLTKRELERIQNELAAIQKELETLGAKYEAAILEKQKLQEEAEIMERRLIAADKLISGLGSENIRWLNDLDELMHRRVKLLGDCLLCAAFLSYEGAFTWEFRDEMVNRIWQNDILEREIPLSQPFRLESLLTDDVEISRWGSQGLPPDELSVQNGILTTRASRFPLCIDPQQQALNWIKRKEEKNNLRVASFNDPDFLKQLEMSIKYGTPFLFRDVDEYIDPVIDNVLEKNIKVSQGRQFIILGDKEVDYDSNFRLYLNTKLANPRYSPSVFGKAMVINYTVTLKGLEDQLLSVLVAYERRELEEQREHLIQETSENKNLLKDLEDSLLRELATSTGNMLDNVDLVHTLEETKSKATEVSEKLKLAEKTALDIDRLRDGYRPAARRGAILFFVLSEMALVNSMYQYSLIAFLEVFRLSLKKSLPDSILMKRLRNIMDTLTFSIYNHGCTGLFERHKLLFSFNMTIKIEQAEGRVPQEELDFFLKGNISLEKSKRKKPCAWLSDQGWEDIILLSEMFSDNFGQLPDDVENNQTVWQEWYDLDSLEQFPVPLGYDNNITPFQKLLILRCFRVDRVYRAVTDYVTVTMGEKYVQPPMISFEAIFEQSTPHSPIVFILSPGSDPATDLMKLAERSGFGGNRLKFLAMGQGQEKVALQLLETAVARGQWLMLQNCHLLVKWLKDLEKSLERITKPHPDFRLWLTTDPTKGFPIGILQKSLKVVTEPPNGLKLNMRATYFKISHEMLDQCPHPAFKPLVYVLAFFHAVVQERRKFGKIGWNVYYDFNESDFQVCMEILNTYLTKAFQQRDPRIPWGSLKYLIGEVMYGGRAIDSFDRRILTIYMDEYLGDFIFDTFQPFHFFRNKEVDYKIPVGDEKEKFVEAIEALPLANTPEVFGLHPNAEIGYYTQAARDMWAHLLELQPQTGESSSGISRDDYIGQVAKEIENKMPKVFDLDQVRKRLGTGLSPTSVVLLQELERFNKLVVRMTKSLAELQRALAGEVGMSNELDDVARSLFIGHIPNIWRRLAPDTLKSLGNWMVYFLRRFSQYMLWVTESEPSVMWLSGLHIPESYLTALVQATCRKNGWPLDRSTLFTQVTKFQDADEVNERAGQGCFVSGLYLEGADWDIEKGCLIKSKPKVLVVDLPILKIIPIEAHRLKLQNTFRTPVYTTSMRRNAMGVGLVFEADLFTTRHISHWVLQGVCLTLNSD
# Sequence of UniProt Q9Y6B2 (Q9Y6B2 whole entry, looked up): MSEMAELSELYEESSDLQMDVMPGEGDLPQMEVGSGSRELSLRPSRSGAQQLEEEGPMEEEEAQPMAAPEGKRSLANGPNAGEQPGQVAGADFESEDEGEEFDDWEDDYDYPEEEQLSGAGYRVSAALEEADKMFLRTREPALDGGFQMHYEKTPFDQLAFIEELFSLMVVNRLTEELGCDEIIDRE
# Sequence of UniProt O75822 (O75822 whole entry, looked up): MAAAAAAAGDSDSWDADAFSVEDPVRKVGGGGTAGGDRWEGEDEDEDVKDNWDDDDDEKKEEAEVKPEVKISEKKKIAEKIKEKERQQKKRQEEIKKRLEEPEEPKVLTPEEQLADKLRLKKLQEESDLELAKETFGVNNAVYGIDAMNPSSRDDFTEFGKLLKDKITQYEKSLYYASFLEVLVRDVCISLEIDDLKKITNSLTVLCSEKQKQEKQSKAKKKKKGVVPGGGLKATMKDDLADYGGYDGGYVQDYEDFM
# Sequence of UniProt Q8N8J7 (Q8N8J7 whole entry, looked up): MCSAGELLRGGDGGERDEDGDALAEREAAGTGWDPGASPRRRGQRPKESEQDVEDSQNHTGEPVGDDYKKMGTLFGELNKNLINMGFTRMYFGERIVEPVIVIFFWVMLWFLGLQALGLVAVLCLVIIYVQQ
Target,log2 fold change [1],log2 fold change [2],log2 fold change (epoxomicin),log2 fold change [3],log2 fold change [4],log2 fold change [5],log2 fold change (rosiglitazone),log2 fold change [6],log2 fold change [7],log2 fold change (saracatinib),log2 fold change (sotrastaurin),log2 fold change (alvocidib),log2 fold change (Tubastatin A),log2 fold change [8],log2 fold change (defactinib),log2 fold change (rucaparib),log2 fold change [9],log2 fold change (encorafenib),log2 fold change [10],log2 fold change (volasertib)
DNAH10 (UniProt Q8IVF4),0.066,-0.146,0.072,-0.17,-0.183,-0.008,0.031,0,0.006,-0.067,-0.06,0.028,0.191,-0.157,0.004,-0.044,0.062,-0.06,-0.013,–
EIF4E2 (UniProt O60573),-0.202,0.124,0.018,-0.053,–,0.063,0.035,-0.034,–,-0.229,-0.288,-0.052,0.07,-0.026,-0.001,0.126,0.008,-0.013,-0.013,-0.381 (active)
FAM241A (UniProt Q8N8J7),-0.026,-0.002,–,0.057,0.037,-0.093,0.011,0.059,0.08,-0.012,-0.632 (active),-0.046,-0.035,0.042,0.013,0.006,-0.003,-0.009,0.03,0.007
DSN1 (UniProt Q9H410),-0.218,-0.034,-0.004,-0.107,–,0.007,-0.086,-0.008,–,0.032,-0.042,-0.164,0.082,-0.031,-0.146,0.076,0.016,0.02,0.029,-0.418 (active)
EDRF1 (UniProt Q3B7T1),0.046,–,0.009,-0.089,-0.046,–,0.004,0.006,-0.014,0.104,0.012,-0.006,–,-0.111,–,0.098,0.07,0.058,–,–
CTSS (UniProt P25774),-0.027,–,–,–,0.126,-0.021,–,0.051,-0.034,0.478 (active),0.051,-0.039,-0.084,–,0.074,0.258,0.134,-0.074,-0.012,–
DOP1A (UniProt Q5JWR5),–,–,0.069,-0.067,–,0.121,-0.026,–,–,–,–,–,–,-0.052,0.164,–,–,–,-0.083,–
EZH2 isoform 2 (UniProt Q15910),–,–,0.131,-0.173,–,0.022,0.243,0.155,–,-0.043,0.001,-0.18,0.119,0.011,-0.207,–,0.217,–,-0.302,-0.259
FAM135A (UniProt Q9P2D6),–,-0.068,-0.088,0.009,–,0.079,–,–,–,–,-0.192,–,–,0.004,-0.131,–,–,–,0.003,–
"DDX46, A0A0C4DG89",–,-0.074,0.155,–,–,–,–,–,–,–,–,–,–,–,–,–,–,–,–,–
DCP2 (UniProt Q8IU60),–,–,-0.04,–,–,-0.069,–,0.319,–,-0.053,-0.267,-0.047,0.013,–,0.098,–,-0.153,–,0.081,-0.153
EPHB4 (UniProt P54760),–,–,–,–,–,–,–,–,–,–,-0.057,–,–,–,–,–,–,–,–,-0.302
EDEM2 (UniProt Q9BV94),–,-0.035,-0.006,0.033,-0.087,-0.001,-0.077,-0.003,0.161,-0.23,-0.05,-0.028,0.022,-0.016,0.036,–,0.079,–,0.105,-0.159
EHBP1 (UniProt Q8NDI1),-0.155,–,–,–,0.011,–,–,–,0.015,–,–,-0.085,0.045,–,–,0.135,–,-0.058,–,–
EPHX2 (UniProt E5RI53),–,–,-0.199,–,–,–,-0.248,–,–,–,–,–,–,–,–,–,–,–,–,–
EIF4G1 (UniProt Q04637),–,–,–,–,0.062,0,–,0.224,-0.552 (active),-0.112,–,0.047,0.006,–,-0.08,–,-0.017,–,0.014,–
DCAF12 (UniProt Q5T6F0),-0.132,–,–,–,-0.141,–,–,–,0.197,–,0.058,–,–,–,–,0.199,–,0.112,–,–
ELMO1 (UniProt Q92556),–,-0.089,-0.109,0.046,–,0.031,0.076,-0.078,–,0.051,0.046,–,–,-0.074,-0.045,–,0.041,–,-0.222,–
EID1 (UniProt Q9Y6B2),–,0.172,0.83 (active),0.05,-0.104,–,–,–,-0.317,–,-0.049,–,0.599,-0.111,–,–,–,–,–,0.053
DDX11 (UniProt Q96FC9),–,0.128,0.099,-0.018,–,0.098,0.052,-0.04,–,-0.016,-0.248,–,-0.034,-0.035,-0.052,–,-0.005,–,0.118,-0.084
DERPC (UniProt P0CG12),0.127,-0.051,–,0,0.197,0.053,0.04,0.519 (active),0.025,-0.168,–,–,–,0.08,-0.153,-0.001,-0.071,-0.109,0.063,–
DOCK8 (UniProt Q8NF50),0.01,0.004,0.119,-0.208,-0.094,-0.009,0.028,0.258,0.137,-0.241,-0.398,0.149,0.166,-0.163,0.242,0.044,-0.06,-0.079,-0.154,–
DBNL (UniProt Q9UJU6),–,–,–,–,–,–,–,–,–,–,–,-0.142,–,–,–,–,–,–,–,–
EIF3J isoform 2 (UniProt O75822),–,-0.079,0.025,0.03,–,0.076,-0.038,0.133,–,0.035,0.075,–,-0.082,-0.021,-0.085,–,-0.04,–,-0.008,0.031
EEF1D isoform 3 (UniProt P29692),–,–,–,-0.067,–,–,–,–,–,–,–,–,0.147,-0.03,–,–,–,–,–,–
DLK1 (UniProt P80370),0.43 (active),–,0.012,–,–,-0.016,–,0.127,–,0.021,–,0.03,–,–,-0.08,-0.023,-0.09,-0.032,0.159,–
F2RL3 (UniProt Q96RI0),–,–,–,0.074,–,0.012,–,-0.002,–,0.04,–,0.004,0.082,-0.051,0.009,–,0.005,–,0.008,0.076
DNAJB1 (UniProt M0R128),–,–,–,–,–,-0.038,0.223,–,–,–,–,0.082,-0.058,–,-0.073,–,–,–,0.18,–
